In assay [1] the target is Nuclear receptor coactivator 3 (Homo sapiens) (UniProt Q9Y6Q9). Kind of assay: NCOA3 GAL4-fusion reporter inhibition – cell-based, luminescence, quadruplicate, confirmation (AID 588792;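 active = mean inhibition over 43.08%, the solvent-only control mean plus 3 SD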;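 note: 0% = DMSO treated cells and 100% = gossypol at 36 µM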). The following applies: HEK293 GAL4-SRC3 luciferase reporter, at 3.6 µM, stronger effect = higher value.
Assay [2] has as its system transactivating tegument protein VP16 (Human herpesvirus 1), Gal4-VP16 luciferase reporter. As to the kind of experiment: repression of VP16-driven luciferase reporter – cell-based, luminescence, high throughput, counter-screen for SRC3 inhibitor project (AID 588794; in the data active = inhibition above about 30%). To be noted: mammalian cells, at 3.6 µM, stronger effect = higher value.
The target in assay [3] is Nuclear receptor coactivator 1 (Homo sapiens) (UniProt Q15788). Kind of assay: NCOA1 GAL4-fusion reporter inhibition – cell-based, luminescence, quadruplicate, confirmation (AID 588820).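 Note: 0% = DMSO wells and 100% = gossypol 36 µM treated wells.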 To be noted: HEK293 GAL4-SRC1 luciferase reporter, at 3.6 µM, stronger effect = higher value.
Assay [4] in a line: repression of VP16-driven luciferase reporter – cell-based, luminescence, high throughput, counter-screen for SRC1 inhibitor project (AID 588824; in the data active = inhibition above about 25%). To be noted: cell-based VP16 transactivation luciferase luminescence; at 3.6 µM; stronger effect = higher value.
The nature of assay [5]: StAR promoter reporter inhibitors, counter-screen for LRH-1 inverse agonist project, cell-based, luminescence, high throughput (AID 651611; in the data active = inhibition above about 28%). The following applies: StAR promoter luciferase reporter counterscreen, at 3.6 µM, stronger effect = higher value.
Assay [6] addresses Nuclear receptor subfamily 5 group A member 2 (Homo sapiens) (UniProt O00482). Kind of assay: NR5A2 activity suppression in reporter cells – cell-based, luminescence, confirmation (AID 651613; in the data active = inhibition above about 42%;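 note: HEK293T cells co-transfected with LRH-1 and StAR promoter luciferase reporter; 0% = vehicle wells and 100% = parental cells lacking receptor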). The following applies: cell-based LRH-1 luciferase reporter, inverse agonism; at 3.6 µM; stronger effect = higher value.
Assay [7] addresses Steroidogenic factor 1 (Homo sapiens) (UniProt Q13285). As to the kind of experiment: inverse agonism at SF1 nuclear receptor – cell-based, luminescence, high throughput, counter-screen for LRH-1 inverse agonist project (AID 651614; in the data active = inhibition above about 44%;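 note: cells cotransfected with StAR promoter reporter and SF1 expression vector; 0% = vehicle on cells with receptor and 100% = vehicle on cells lacking receptor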). To be noted: cell-based SF1 luciferase reporter, at 3.6 µM, stronger effect = higher value.
Assay [8] can be described thus: compounds suppressing VP16-driven luciferase signal – cell-based, luminescence, high throughput, counter-screen for LRH-1 inverse agonist project (AID 651615; in the data active = inhibition above about 33%). The following applies: Gal4-VP16 luciferase reporter cells, at 3.6 µM, stronger effect = higher value.
Assay [9] deals with Photoreceptor-specific nuclear receptor (Homo sapiens) (UniProt Q9Y5X4). As to the kind of experiment: retest of NR2E3-NCOR disrupting agonists – cell-based, luminescence, CHO-S two-hybrid, confirmation (AID 624378;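 active = average inhibition above a cutoff equal to the mean inhibition of all tested compounds plus one SD, cut at about 70% in these data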;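 note: 0% = DMSO in NR2E3 cells and 100% = DMSO in cells lacking NR2E3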). To be noted: CHO-S mammalian two-hybrid NR2E3-NCOR, luciferase luminescence; at 3.98 µM; stronger effect = higher value.
Assay [10] can be described thus: nonselective effects on VP16 transactivation – cell-based, luminescence, CHO-S, high throughput, counter-screen for NR2E3 agonist project, confirmation (AID 624379;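 active = mean inhibition above a cutoff equal to the average over all tested compounds plus one standard deviation, cut at about 70% in these data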;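 note: 0% = DMSO with VP16-transfected cells and 100% = DMSO with cells lacking VP16; higher means less reporter light so more repression of VP16 activity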). The following applies: CHO-S GAL4-VP16 luciferase reporter, at 3.98 µM, stronger effect = higher value.
In assay [11] the test system is transactivating tegument protein VP16 (Human herpesvirus 1). Kind of assay: compounds suppressing VP16-driven luciferase signal – cell-based, luminescence, single concentration, counter-screen for SRC2 inhibitor project (AID 652007; in the data active = inhibition above about 36%). To be noted: cell-based VP16 transactivation luciferase reporter, at 8.9 µM, stronger effect = higher value.
Assay [12] addresses Nuclear receptor coactivator 2 (Homo sapiens) (UniProt Q15596). Kind of assay: inhibition of GAL4-SRC2 driven luciferase expression – cell-based, luminescence, HEK293, triplicate, confirmation (AID 652008;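 active = mean inhibition above 46.5%, the solvent-only control mean plus 3 SD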;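 note: 0% = DMSO-treated cells and 100% = Gossypol at 36 µM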). To be noted: HEK293 GAL4-SRC2 luciferase reporter, at 8.9 µM, stronger effect = higher value.
The nature of assay [13]: VP16-driven transactivation reporter suppression – cell-based, luminescence, HEK293, counter-screen for COUP-TFII antagonist project (AID 687007; in the data active = inhibition above about 13%). The following applies: HEK293 Gal4-VP16 luciferase reporter, at 8.5 µM, stronger effect = higher value.
The target of assay [14] is COUP transcription factor 2 (Homo sapiens) (UniProt P24468). As to the kind of experiment: retest of COUP-TFII reporter suppressors – cell-based, luciferase reporter, HEK293, triplicate, confirmation (AID 687008;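 active = mean inhibition over three repeats above a set limit taken from the earlier primary screen, cut at about 38% in these data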;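 note: 100% = cells given the luciferase reporter alone without the COUP-TF2 vector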). To be noted: HEK293 NGFI-A luciferase reporter, luminescence; at 8.5 µM; stronger effect = higher value.

Unmarked numbers belong to inactive results. The list shows a part of the results. Calls of active or inactive are those of the source.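 Rule for the calls, unless noted: active = mean inhibition above 46.68%, the untreated control wells mean plus 3 SD; inactive = the rest.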

Sequence of Nuclear receptor coactivator 3 (Homo sapiens) (Q9Y6Q9 whole entry, looked up, the tested form may be a part): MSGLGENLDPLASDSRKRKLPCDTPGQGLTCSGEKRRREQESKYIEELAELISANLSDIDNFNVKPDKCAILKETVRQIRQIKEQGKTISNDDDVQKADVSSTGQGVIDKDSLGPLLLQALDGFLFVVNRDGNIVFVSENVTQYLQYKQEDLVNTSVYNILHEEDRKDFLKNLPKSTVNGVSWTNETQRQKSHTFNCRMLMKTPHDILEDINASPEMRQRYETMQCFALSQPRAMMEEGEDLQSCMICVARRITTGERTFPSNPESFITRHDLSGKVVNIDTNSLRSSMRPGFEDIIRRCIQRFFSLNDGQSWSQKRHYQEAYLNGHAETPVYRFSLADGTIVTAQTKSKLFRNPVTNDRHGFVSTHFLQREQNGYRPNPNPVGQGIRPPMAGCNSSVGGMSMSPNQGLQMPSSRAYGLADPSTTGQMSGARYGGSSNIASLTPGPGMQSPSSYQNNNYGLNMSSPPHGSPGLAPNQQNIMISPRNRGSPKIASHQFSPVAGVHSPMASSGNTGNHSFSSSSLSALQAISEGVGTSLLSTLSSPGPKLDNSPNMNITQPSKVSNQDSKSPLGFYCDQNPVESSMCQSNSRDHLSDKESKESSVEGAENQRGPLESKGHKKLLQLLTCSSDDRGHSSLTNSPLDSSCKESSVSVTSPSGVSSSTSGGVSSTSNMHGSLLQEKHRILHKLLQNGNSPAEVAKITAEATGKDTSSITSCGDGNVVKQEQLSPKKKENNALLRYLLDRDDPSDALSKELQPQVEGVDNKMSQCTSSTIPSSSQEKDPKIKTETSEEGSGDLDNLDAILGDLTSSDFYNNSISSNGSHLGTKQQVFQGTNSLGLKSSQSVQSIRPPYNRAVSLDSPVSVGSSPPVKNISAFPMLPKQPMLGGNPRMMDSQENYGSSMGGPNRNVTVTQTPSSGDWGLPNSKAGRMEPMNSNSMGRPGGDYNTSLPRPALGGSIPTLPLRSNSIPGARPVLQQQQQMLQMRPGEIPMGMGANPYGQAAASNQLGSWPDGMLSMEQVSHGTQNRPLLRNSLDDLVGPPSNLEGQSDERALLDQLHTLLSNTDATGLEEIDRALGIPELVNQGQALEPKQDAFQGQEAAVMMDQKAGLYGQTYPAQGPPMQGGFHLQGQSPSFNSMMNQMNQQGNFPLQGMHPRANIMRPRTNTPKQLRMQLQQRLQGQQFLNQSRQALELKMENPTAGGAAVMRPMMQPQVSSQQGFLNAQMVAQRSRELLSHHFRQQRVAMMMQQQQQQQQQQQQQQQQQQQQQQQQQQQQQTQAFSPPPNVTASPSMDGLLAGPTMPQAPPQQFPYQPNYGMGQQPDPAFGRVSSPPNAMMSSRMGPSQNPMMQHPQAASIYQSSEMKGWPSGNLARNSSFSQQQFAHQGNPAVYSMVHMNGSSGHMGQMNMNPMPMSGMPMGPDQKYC
Sequence of Nuclear receptor coactivator 1 (Homo sapiens) (Q15788 whole entry, looked up, the tested form may be a part): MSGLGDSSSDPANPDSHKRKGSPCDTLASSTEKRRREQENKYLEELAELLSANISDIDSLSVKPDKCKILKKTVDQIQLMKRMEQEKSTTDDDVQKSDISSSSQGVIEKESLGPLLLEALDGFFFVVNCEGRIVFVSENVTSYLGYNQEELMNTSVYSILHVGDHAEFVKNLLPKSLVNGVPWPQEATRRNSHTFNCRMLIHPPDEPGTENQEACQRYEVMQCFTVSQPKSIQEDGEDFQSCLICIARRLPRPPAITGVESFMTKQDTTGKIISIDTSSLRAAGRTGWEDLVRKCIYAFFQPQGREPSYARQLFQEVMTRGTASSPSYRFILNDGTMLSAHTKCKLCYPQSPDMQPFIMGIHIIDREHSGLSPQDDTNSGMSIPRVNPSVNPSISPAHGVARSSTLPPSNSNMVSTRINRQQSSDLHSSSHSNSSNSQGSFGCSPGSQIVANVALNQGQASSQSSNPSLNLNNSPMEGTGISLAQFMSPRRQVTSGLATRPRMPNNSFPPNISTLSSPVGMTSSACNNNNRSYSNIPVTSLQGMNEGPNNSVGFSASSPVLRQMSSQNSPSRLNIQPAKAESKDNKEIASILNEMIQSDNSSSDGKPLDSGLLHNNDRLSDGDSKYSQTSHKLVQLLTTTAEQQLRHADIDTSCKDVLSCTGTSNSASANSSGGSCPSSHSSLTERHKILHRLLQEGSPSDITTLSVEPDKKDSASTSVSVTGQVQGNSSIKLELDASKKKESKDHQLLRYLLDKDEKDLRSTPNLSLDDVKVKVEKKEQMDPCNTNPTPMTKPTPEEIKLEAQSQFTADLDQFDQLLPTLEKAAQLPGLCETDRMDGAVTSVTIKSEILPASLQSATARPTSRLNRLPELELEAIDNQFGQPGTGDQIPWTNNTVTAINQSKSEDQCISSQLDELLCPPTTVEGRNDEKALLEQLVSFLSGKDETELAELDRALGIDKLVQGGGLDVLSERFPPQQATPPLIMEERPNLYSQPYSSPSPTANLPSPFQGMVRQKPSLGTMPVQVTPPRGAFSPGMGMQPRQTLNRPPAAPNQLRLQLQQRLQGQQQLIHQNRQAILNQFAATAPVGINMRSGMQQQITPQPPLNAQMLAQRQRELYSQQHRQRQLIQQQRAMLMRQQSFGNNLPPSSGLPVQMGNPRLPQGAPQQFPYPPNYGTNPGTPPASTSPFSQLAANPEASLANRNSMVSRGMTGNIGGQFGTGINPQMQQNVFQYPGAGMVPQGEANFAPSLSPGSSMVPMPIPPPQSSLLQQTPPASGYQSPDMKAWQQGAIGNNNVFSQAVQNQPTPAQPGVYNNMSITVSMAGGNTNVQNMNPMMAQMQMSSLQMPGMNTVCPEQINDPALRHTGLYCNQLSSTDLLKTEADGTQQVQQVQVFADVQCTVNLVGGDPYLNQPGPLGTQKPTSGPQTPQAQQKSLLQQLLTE
Sequence of Steroidogenic factor 1 (Homo sapiens) (Q13285 whole entry, looked up, the tested form may be a part): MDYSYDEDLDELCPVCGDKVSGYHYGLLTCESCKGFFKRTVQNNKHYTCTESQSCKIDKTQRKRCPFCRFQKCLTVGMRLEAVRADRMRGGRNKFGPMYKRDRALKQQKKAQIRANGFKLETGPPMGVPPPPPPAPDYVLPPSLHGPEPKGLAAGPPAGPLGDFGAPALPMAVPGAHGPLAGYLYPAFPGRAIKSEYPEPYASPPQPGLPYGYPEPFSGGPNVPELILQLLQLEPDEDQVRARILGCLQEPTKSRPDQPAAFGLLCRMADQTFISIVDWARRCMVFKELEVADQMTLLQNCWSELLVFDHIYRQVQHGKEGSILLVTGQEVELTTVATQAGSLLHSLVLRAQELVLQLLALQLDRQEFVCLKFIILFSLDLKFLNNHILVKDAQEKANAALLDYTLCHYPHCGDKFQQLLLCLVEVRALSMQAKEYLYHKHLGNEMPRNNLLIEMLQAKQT
Sequence of Nuclear receptor subfamily 5 group A member 2 (Homo sapiens) (O00482 whole entry, looked up): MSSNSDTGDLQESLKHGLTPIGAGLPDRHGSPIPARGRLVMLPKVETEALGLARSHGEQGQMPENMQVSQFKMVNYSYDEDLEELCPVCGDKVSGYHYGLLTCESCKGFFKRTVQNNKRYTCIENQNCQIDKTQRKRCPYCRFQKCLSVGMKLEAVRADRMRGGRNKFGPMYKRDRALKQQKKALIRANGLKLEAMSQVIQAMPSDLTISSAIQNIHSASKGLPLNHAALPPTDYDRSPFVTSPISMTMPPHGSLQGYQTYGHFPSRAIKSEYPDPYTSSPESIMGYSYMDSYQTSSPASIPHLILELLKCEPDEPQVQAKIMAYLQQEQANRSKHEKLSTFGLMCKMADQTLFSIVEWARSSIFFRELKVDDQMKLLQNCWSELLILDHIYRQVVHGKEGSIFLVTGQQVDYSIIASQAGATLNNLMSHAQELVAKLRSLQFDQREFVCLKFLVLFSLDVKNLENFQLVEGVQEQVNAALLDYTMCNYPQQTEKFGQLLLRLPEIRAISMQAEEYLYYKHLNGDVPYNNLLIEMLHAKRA
Sequence of Photoreceptor-specific nuclear receptor (Homo sapiens) (Q9Y5X4 whole entry, looked up): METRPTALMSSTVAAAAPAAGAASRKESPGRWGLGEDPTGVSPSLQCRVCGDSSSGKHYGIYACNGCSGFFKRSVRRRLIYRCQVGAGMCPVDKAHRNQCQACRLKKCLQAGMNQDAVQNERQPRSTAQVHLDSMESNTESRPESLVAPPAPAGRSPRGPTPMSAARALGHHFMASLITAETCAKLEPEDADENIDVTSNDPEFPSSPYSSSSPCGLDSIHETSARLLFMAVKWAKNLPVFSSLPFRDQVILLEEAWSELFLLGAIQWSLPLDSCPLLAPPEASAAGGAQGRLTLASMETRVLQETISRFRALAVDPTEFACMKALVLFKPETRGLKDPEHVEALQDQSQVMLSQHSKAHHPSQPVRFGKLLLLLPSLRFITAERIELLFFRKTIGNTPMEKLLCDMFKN
Sequence of COUP transcription factor 2 (Homo sapiens) (P24468 whole entry, looked up): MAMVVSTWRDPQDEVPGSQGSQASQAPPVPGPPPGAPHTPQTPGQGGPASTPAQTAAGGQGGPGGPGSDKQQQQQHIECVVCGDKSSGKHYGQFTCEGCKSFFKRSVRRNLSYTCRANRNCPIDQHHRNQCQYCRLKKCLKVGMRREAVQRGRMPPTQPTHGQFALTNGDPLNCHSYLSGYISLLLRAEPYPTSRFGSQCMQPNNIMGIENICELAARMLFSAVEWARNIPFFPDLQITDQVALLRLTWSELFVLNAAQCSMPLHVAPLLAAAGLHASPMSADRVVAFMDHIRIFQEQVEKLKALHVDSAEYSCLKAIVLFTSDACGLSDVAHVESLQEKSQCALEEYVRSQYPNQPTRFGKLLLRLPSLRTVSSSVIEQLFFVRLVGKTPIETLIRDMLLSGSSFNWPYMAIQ

As for `CC1CC(C)(O)CC(C(O)CC2CC(=O)NC(=O)C2)C1=O` (stereo not given), the inhibition is 96.7% (active) in assay [1]; 95.7% (active) in [2]; 89.7% (active) in [3]; 94.9% (active) in [4]; 96.2% (active) in assay [5]; 110% (active) in assay [6]. In addition, the inhibition in [7] was 98.5% (active); in [8], 98.1% (active).
For `CCOc1ccc(-c2c(C)n(-c3ccc(OCC)cc3)c3[n+]2CCCCC3)cc1`, the inhibition is 96.3% (active) in assay [1], 89% (active) in [2], 74% (active) in [3] and 87.2% (active) in [4].
As to `O=c1[nH]c2ccccc2n1C1CCN(C(c2cccs2)c2nnnn2Cc2ccccc2)CC1` (stereo not given), the inhibition is 32.3% in [1], 36.7% (active) in assay [2], 0.46% in assay [3] and 32.5% (active) in assay [4].
As to `CC(C)c1oc(=O)cc2c1[C@@H](O)[C@H]1OC(=O)[C@@]3(C)CC[C@@H](O)[C@@]2(C)C13` (stereo not given in full), the inhibition in [1] was 40.9%; in assay [2], 7.55%; in assay [3], -2.23%; in assay [4], 10%; in [5] it was 71.4% (active); in assay [6] it was 86.2% (active). The inhibition in assay [7] is 72.3% (active); in assay [8], 53.6% (active).
For the molecule `COc1ccc(-c2cc(-c3ccccc3)[n+](C)c(-c3ccccc3)c2)cc1`, the inhibition in assay [1] is 35.9%; in assay [2] it was 57.7% (active); in [3], 34.3%; in assay [4] it was 51.3% (active); in [5] it was 60.2% (active); in assay [6], 96% (active). The inhibition in [7] is 84.5% (active); in [8], 77.1% (active).
As for `CC(=NCc1ccc(F)cc1)c1c(O)n(C)c(=O)n(C)c1=O`, the inhibition in assay [1] was 11%; in assay [2], 49.6% (active); in [3], 12.8%; in assay [4] it was 49.7% (active); in assay [5] it was 39.6% (active); in assay [6], 51.4% (active). Further, the inhibition in assay [7] is 73% (active); in assay [8], 62.8% (active).
For the molecule `CCC(C)NC(=O)CCC(=O)OC1O[C@H]2OC3(C)CC[C@H]4[C@H](C)CCC(C1C)C24OO3` (stereo not given in full), the inhibition in assay [1] was 63.7% (active); in [2] it was 83.6% (active); in assay [3], 47.4% (active); in [4], 82% (active); in assay [5], 75% (active); in [6], 102% (active). In addition, the inhibition in [7] was 91.8% (active); in assay [8], 84.7% (active).
On to `CCC(C)(O)C(=O)OC1C(=O)OC2CC3C(C)=CC(=O)C(O)C3(C)C3C4(O)OCC23C1C(C)C4O` (stereo not given), for which the inhibition is 97.1% (active) in assay [1]; 96.7% (active) in [2]; 94.3% (active) in assay [3]; 96.4% (active) in assay [4]; 98.7% (active) in assay [9]; 86.9% (active) in [10]. In addition, the inhibition is 96.1% (active) in [5]; 109% (active) in assay [6]; 97.6% (active) in assay [7]; 96.8% (active) in assay [8]; 80.7% (active) in [11]; 74.8% (active) in assay [12]. Moreover, the inhibition in [13] is 31.2% (active); in assay [14], 90.8% (active).
In the case of `O=c1[nH]c2ccccc2n1C1CCN(C(c2ccnc3ccccc23)c2nnnn2-c2ccc3c(c2)OCCO3)CC1` (stereo not given), the inhibition in [1] is 8.29%; in assay [2] it was 6.76%; in assay [3] it was -26.3%; in assay [4], 8.7%.
For `C[C@H]1O[C@@H](OC2CC[C@]3(C=O)[C@H]4CC[C@]5(C)[C@@H](C6=CC(=O)OC6)CC[C@]5(O)[C@@H]4CC[C@]3(O)C2)CC2OC(C)(C)OC21` (stereo not given in full), the inhibition is 94.5% (active) in assay [1]; 85.3% (active) in [2]; 65.8% (active) in assay [3]; 83.1% (active) in [4]; 97.6% (active) in [5]; 111% (active) in assay [6]. Further, the inhibition is 99.5% (active) in [7] and 93.3% (active) in [8].
With `CC1=CC2OC3CC4OC(=O)C=CC=CC(=O)OCCC(C)C(O)C(=O)OCC2(CC1O)C4(C)C31CO1` (stereo not given), the inhibition in [1] is 98% (active); in assay [2], 96.8% (active); in assay [3] it was 96.8% (active); in [4], 95.6% (active).
With `CC[C@@H](O)C[C@H]1CCC[C@@]2(C[C@@H]3OC(=O)/C=C/[C@@](C)(O)[C@@H](O)[C@H](C)[C@@H](O)[C@H](OC4CCC(N(C)C)C(C)O4)[C@@H](O)[C@](C)(O)CCCCC/C=C/[C@@H]4CC(C)(C)O[C@@]4(O)C[C@H](O2)[C@H]3C)O1` (stereo not given in full), the inhibition in assay [1] is 76.5% (active); in assay [2], 85.9% (active); in assay [3] it was 62.5% (active); in assay [4] it was 85% (active); in [5] it was 79.8% (active); in assay [6], 105% (active). For the same molecule, the results for the inhibition in assay [7] and in assay [8] were 94% (active) and 87.9% (active), respectively.
On to `O=c1[nH]c2ccccc2n1C1CCN(C(c2ccccc2)c2nnnn2Cc2ccccc2)CC1` (stereo not given), for which the inhibition in assay [1] is 64.1% (active); in assay [2], 16.8%; in [3], -21.5%; in assay [4], 15.1%; in assay [9], 30.7%; in [10], 4.07%.
Regarding `CC1=C(N2CC2)C(=O)C(CO)=C(N2CC2)C1=O`, the inhibition is 96.1% (active) in assay [1], 91.2% (active) in [2], 86.1% (active) in [3] and 93% (active) in assay [4].
For `O=C(CSC1c2ccccc2-c2ccccc21)N/N=C/c1ccccc1O`, the inhibition in assay [1] was 17.4%; in assay [2] it was 21.9%; in assay [3], 13.8%; in assay [4] it was 18%.
On to `CC(=O)OC1C(=O)OCC23CCC4(C)OC4C2OC2CC(OC(=O)C=CC=CC(=O)OCCC1C)C3(C)C21CO1` (stereo not given), for which the inhibition in assay [1] was 98.1% (active); in assay [2], 96.5% (active); in assay [3] it was 96.7% (active); in [4], 96.3% (active); in assay [5], 96.8% (active); in assay [6] it was 110% (active). The inhibition is 98.6% (active) in [7] and 95.3% (active) in assay [8].
`CNC(=O)c1cccn(Cc2cc(C(F)(F)F)cc(C(F)(F)F)c2)c1=O`: the inhibition was 28.4% in [1], 11% in assay [2], 10.9% in assay [3] and 3.5% in assay [4].
Turning to `O=[N+]([O-])c1ccc(N2CCOCC2)c2c1no[n+]2[O-]`, the inhibition was 82.4% (active) in assay [1]; 62.9% (active) in assay [2]; 23% in assay [3]; 62.2% (active) in assay [4]; 94.1% (active) in assay [5]; 101% (active) in assay [6]. Besides, the inhibition in [7] was 92.6% (active); in assay [8] it was 70.7% (active).
